Source: PubChem (several laboratories)
This excerpt belongs to a sample that is enriched for hits.
HDAC3 inhib – inhibitors of human histone deacetylase 3. recombinant HDAC3, fluorogenic peptide/trypsin coupled, fluorescence. inhibition, % at 8.3 µM. O15379. actives 0.15% (n = 320,000); in the data active = inhibition above about 26%, passing the limit was not always enough; inconclusive = no clear call, values can overlap the other calls
Target sequence (O15379 whole entry, looked up): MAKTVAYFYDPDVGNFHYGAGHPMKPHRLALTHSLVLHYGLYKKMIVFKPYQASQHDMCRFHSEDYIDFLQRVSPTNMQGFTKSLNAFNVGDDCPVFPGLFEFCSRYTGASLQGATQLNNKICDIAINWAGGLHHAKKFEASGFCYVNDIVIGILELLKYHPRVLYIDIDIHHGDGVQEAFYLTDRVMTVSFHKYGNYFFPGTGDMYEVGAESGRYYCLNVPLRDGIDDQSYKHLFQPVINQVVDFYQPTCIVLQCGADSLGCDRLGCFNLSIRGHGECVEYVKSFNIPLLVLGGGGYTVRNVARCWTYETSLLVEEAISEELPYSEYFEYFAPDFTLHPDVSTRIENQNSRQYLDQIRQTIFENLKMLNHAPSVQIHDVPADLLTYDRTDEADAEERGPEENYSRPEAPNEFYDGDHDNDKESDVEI
ALR inh – human ALR oxidase inhibition via reduced H2O2; P55789; purified ALR, DTT oxidation, H2O2 HRP-luminol luminescence; inhibition, % (test concentration not listed); actives 3.8% (n = 290,000);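 active = mean replicate inhibition above about 79%, with every replicate also reaching it, limit read from the data; inconclusive = only one of the two criteria met; inactive = mean below limit and not every replicate reaching it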
NPR1 activator – GC-A (human) enzyme activation; HEK293 GC-A cells, cGMP TR-FRET, EC30 ANP; 0% at EC30 ANP, 100% saturating ANP; activation, % at 10 µM; actives 0.14% (n = 370,000); in the data active = activation above about 40%
GC-B act – GC-B (human) receptor activation; P20594; HEK293-GC-B cells, CNP EC30, cGMP TR-FRET; 0% at EC30 CNP, 100% saturating CNP; actives 0.11% (n = 370,000); activation, % at 10 µM;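 active = activation at 10 µM reaching about 35% in either raw or pattern-adjusted values, limit read from the data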
Active calls of the source: *; ? = inconclusive; . = no result given.

SMILES | HDAC3 inhib | ALR inh | NPR1 activator | GC-B act
COCCn1c(SCC(=O)Nc2cccc(F)c2)nc2c(c1=O)SCC2 | . | 99* | 1 | 3
CC(C)n1c(CN(C)Cc2ccccc2)nc2c1c(=O)n(C)c(=O)n2C | -3 | . | 5 | 3
Cc1cccc(N2CCN(CCNC(=O)c3cc4c(s3)CS(=O)(=O)C4)CC2)c1C | 1 | 2 | -3 | 1
CCn1nc(C)c(CN2CCC(C(=O)Nc3cccc(-c4cccc(Cl)c4)c3)CC2)c1C | ? | -14 | -4 | 0
O=C(c1ccccc1NS(=O)(=O)c1cccc([N+](=O)[O-])c1)N1CCCC1 | -2 | -3 | 2 | 1
CCN(CC)c1ccc(NC(=O)CSc2nc3ccccc3c(=O)[nH]2)cc1 | 3 | ? | -4 | 1
COc1ccc(C(=O)N(C)CC2CCN(CCc3cccc(C(F)(F)F)c3)CC2)cc1C | -6 | -10 | -4 | -2
N#CCC(=O)Nc1ccc(C(=O)OCC(=O)NCc2ccc3c(c2)OCO3)cc1 | 3 | 99* | 0 | -5
CCn1c(=O)c(C(=O)CN2c3ccccc3CC2C)c(N)n(Cc2ccccc2)c1=O (centres undefined) | 5 | -28 | 41* | 9
COC(=O)CSc1nnc(C)c(=O)[nH]1 | 2 | -6 | 1 | 5
O=C(/C=C/c1cccs1)Nc1sc2c(c1C(=O)O)CCCC2 | 12 | 88* | -3 | 0
Cc1cnn(CCC(=O)NNC(=S)Nc2ccc(F)cc2)c1 | -1 | 82* | 3 | 2
Cc1cc2c(Nc3cccc(O)c3)ncnc2s1 | 2 | 99* | -2 | -5
CCN1C(=O)CC(C(=O)NC)SC1=Nc1cc(Cl)c(O)c(Cl)c1 (centres undefined) | 2 | 99* | -1 | 2
O=C([C@H]1O[C@@H](n2ccc(=O)[nH]c2=O)[C@H](O)[C@@H]1O)N1CCSC1 | . | . | 0 | 1
Nc1n[nH]c2cc(=O)n(-c3cccc(C(F)(F)F)c3)nc12 | 1 | 93* | -2 | -2
COC(=O)[C@]12C[C@H](CC(=O)NCCCN3CCCC3=O)C(=O)N(Cc3ccc4c(c3)OCO4)C1=C[C@H](COCc1ccccc1)O[C@@H]2C | . | . | 2 | 1
CCC(c1nnnn1Cc1ccc2c(c1)OCO2)N1CCN(c2ccc(OC)cc2)CC1 (centres undefined) | 0 | 88* | 1 | 2
COc1cc(NC(=O)C2CCCN(S(=O)(=O)c3cnc[nH]3)C2)cc(OC)c1 (centres undefined) | 4 | 98* | -1 | 1
COc1cc(-c2coc3c(C(=O)NCc4ccc(OC)c(OC)c4)cccc23)ccc1O | . | . | 1 | 3
CCCN1C(=O)c2cc(C(=O)NC3CCCCCC3)ccc2C1O (centres undefined) | 13 | 96* | 0 | 3
O=C(NCc1ccc2c(c1)OCO2)c1cc2c(s1)CSC2 | -1 | 97* | 0 | 2
Cc1cc(C)cc(C(O)c2ncc(-c3ccccc3Cl)[nH]2)c1 (centres undefined) | . | . | -3 | -7
Cc1ccc(C(=O)Nc2ccc(O)cc2C(=O)O)cc1 | 0 | 36 | 2 | -3
O=C1c2ccccc2C(Nc2ccc3c(c2)OCO3)N1Cc1ccco1 (centres undefined) | 6 | 99* | 41* | -2
SMILES | HDAC3 inhib | ALR inh | NPR1 activator | GC-B act
CCN=C1NC(CCc2ccccc2)C(C(=O)OC)=C(C)N1Cc1ccccc1C(F)(F)F (centres undefined) | . | . | -8 | -10
CCCc1nc(SCC(=O)NC2CCCC2)c2ccccc2n1 | 13 | . | -3 | 1
COC(=O)/C=C1/S/C(=N/NC(=O)c2ccc(OC)cc2)NC1=O | 3 | 6 | 1 | -1
CCc1c(O)nc(SCC(=O)Nc2ccccc2)n(-c2ccccc2C)c1=O | . | . | 2 | -2
C=CCc1cccc(CNc2nc3ccccc3n2CCN2CCOCC2)c1O | -6 | 15 | -12 | -15
O=C(O)C1(c2ccccc2)CCN(S(=O)(=O)c2cccc(Cl)c2)CC1 | 3 | -8 | 2 | 6
Cc1cccc(C)c1NCc1n[nH]c(=S)n1-c1ccccc1 | 2 | 19 | 3 | 0
COc1ccc(S(=O)(=O)N2CCC(C(=O)NCCCc3ccccc3)CC2)cc1 | -7 | -2 | -1 | 3
CCOc1ccc(-c2nc(CCl)cs2)cc1OC | -22 | 99* | 0 | 0
O=C(CN1CCOc2ccccc21)NC1CC1 | -5 | 87* | 2 | -5
Cc1cc(C)c2nc(-c3ccccn3)cc(C(=O)NCc3ccco3)c2c1 | -16 | 89* | 2 | 4
C/C(=N\NC(=O)Cc1ccc(F)cc1)c1ccc(O)cc1 | -12 | 99* | 1 | -3
CN(CCNC(=O)C1(O)c2ccccc2NC(=O)N1c1ccccc1)Cc1ccccc1 (centres undefined) | -6 | -5 | 1 | 7
